Measured values from PubChem BioAssay (NCATS).
Results filed as inconclusive are left out. The source made the active and inactive calls. Calls come from the whole dose curve; as a rule, active = well fitted cell-killing curve with a large enough effect; inconclusive = small, poorly fitted or top-dose-only effect, or effect the other way; inactive = flat fitted curve, though single readings scatter.

Experiments:
Assay in all cases: Primary qHTS to identify gynecologic anti-cancer compounds using libraries of approved drugs and bioactive compounds (AID 1345084); note: nearly all actives have a fitted effect of over 55% in size
C33A = conditions: Gynecologic cancer cell panel viability, ATPlite luminescence, 48 h; series mostly up to 57.5 µM
Method in brief: (§1)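 Luminescence from the ATPlite ATP-monitoring reagent indicates viable cell number; lower signal means cytotoxicity. Cells received compound 16 h after seeding and were exposed for 48 h across five concentrations.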

CAOV3 = conditions: Gynecologic cancer cell panel viability, ATPlite luminescence, 48 h; series mostly up to 57.5 µM
Method in brief: as §1

CASKI = conditions: Gynecologic cancer cell panel viability, ATPlite luminescence, 48 h; series mostly up to 57.5 µM
Method in brief: as §1

Es-2 = conditions: Gynecologic cancer cell panel viability, ATPlite luminescence, 48 h; series mostly up to 57.5 µM
Method in brief: as §1

HeLa = conditions: Gynecologic cancer cell panel viability, ATPlite luminescence, 48 h; series mostly up to 57.5 µM
Method in brief: as §1

Hek293T = conditions: Gynecologic cancer cell panel viability, ATPlite luminescence, 48 h, control line for the selectivity index; series mostly up to 57.5 µM
Method in brief: as §1

JEG-3 = conditions: Gynecologic cancer cell panel viability, ATPlite luminescence, 48 h; series mostly up to 57.5 µM
Method in brief: as §1

OV90 = conditions: Gynecologic cancer cell panel viability, ATPlite luminescence, 48 h; series mostly up to 57.5 µM
Method in brief: as §1

PA-1 = conditions: Gynecologic cancer cell panel viability, ATPlite luminescence, 48 h; series mostly up to 57.5 µM
Method in brief: as §1

Tov-21-G = conditions: Gynecologic cancer cell panel viability, ATPlite luminescence, 48 h; series mostly up to 57.5 µM
Method in brief: as §1

Tov112D = conditions: Gynecologic cancer cell panel viability, ATPlite luminescence, 48 h; series mostly up to 57.5 µM
Method in brief: as §1

SKOV3 = conditions: Gynecologic cancer cell panel viability, ATPlite luminescence, 48 h; series mostly up to 57.5 µM
Method in brief: as §1
% is set by controls: 0 for no effect and ±100 for the full control effect.

CCCCC(=O)N1c2ccccc2NC2=C(C(=O)CCC2)C1c1ccccc1Cl (stereo unspecified)
inactive: Potency (C33A) | Potency (CAOV3) | outcome (CASKI) | Potency (Es-2) | Potency (HeLa) | Potency (Hek293T) | Potency (JEG-3) | Potency (OV90) | Potency (PA-1) | Potency (Tov-21-G) | Potency (Tov112D)

CC1C2=CC(=O)OC2(O)CC2C1C(OC(=O)c1ccccc1)C(OC(=O)c1ccccc1)C1(O)C2(C)CCC(O)C1(C)C(=O)O (stereo unspecified)
inactive: Potency (C33A) | Potency (CAOV3) | outcome (CASKI) | Potency (Es-2) | Potency (HeLa) | Potency (Hek293T) | Potency (JEG-3) | Potency (OV90) | Potency (PA-1) | Potency (Tov-21-G) | Potency (Tov112D)

C[C@@H]1CC[C@]2(C(=O)O[C@@H]3O[C@H](CO[C@@H]4O[C@H](CO)[C@@H](O)[C@H](O)[C@H]4O)[C@@H](O)[C@H](O)[C@H]3O)CC[C@]3(C)C(=CCC4[C@@]5(C)CC[C@H](O)[C@](C)(C(=O)O)C5CC[C@]43C)[C@@H]2[C@]1(C)O (stereo partly specified)
inactive: activity change, negative = cytotoxicity (C33A) -1.83% [at 11.6 µM] | activity change, negative = cytotoxicity (CAOV3) 5.32% [at 11.6 µM] | activity change, negative = cytotoxicity (CASKI) 3.63% [at 11.6 µM] | activity change, negative = cytotoxicity (Es-2) 6.01% [at 11.6 µM] | activity change, negative = cytotoxicity (HeLa) 4.82% [at 11.6 µM] | activity change, negative = cytotoxicity (Hek293T) 10.6% [at 11.6 µM] | activity change, negative = cytotoxicity (JEG-3) 0.0588% [at 11.6 µM] | activity change, negative = cytotoxicity (OV90) 16.5% [at 11.6 µM] | activity change, negative = cytotoxicity (PA-1) 3.28% [at 11.6 µM] | activity change, negative = cytotoxicity (Tov-21-G) 4.06% [at 11.6 µM] | activity change, negative = cytotoxicity (Tov112D) -2.64% [at 11.6 µM]

CC1=CC2=C(C)C(=O)C(C)(O)C(O)C2CO1 (stereo unspecified)
inactive: Potency (C33A) | Potency (CAOV3) | outcome (CASKI) | Potency (Es-2) | Potency (HeLa) | Potency (Hek293T) | Potency (JEG-3) | Potency (OV90) | Potency (PA-1) | Potency (Tov-21-G) | Potency (Tov112D)

OCC(O)C(c1c[nH]c2ccccc12)c1c[nH]c2ccccc12 (stereo unspecified)
inactive: Potency (C33A) | Potency (CAOV3) | outcome (CASKI) | Potency (Es-2) | Potency (HeLa) | Potency (Hek293T) | Potency (JEG-3) | Potency (OV90) | Potency (PA-1) | Potency (Tov-21-G) | Potency (Tov112D)

CC/C=C/C=C/C1(C)OC(CC(CO)OC)=CC1=O (stereo unspecified)
inactive: Potency (C33A) | Potency (CAOV3) | outcome (CASKI) | Potency (Es-2) | Potency (HeLa) | Potency (Hek293T) | Potency (JEG-3) | Potency (OV90) | Potency (PA-1) | Potency (Tov-21-G) | Potency (Tov112D)

C/C=C(/C)C(=O)OC1C2OC2C2(CO2)C2C3OC(=O)C(C)C3CCC12C (stereo unspecified)
inactive: Potency (C33A) | Potency (CAOV3) | outcome (CASKI) | Potency (Es-2) | Potency (HeLa) | Potency (Hek293T) | Potency (JEG-3) | Potency (OV90) | Potency (PA-1) | Potency (Tov-21-G) | Potency (Tov112D)

CC1CCC23COC(=O)C2=CC(O)CC3C1(C)CCc1ccoc1 (stereo unspecified)
inactive: Potency (C33A) | Potency (CAOV3) | outcome (CASKI) | Potency (Es-2) | Potency (HeLa) | Potency (Hek293T) | Potency (JEG-3) | Potency (OV90) | Potency (PA-1) | Potency (Tov-21-G) | Potency (Tov112D)

Cc1cc(C(=O)N2Cc3cnn(C)c3Nc3ccccc32)ccc1CNC(=O)N1CCN(Cc2cc(O)cc(O)c2)CC1
inactive: Potency (C33A) | Potency (CAOV3) | outcome (CASKI) | Potency (Es-2) | Potency (HeLa) | Potency (Hek293T) | Potency (JEG-3) | Potency (OV90) | Potency (PA-1) | Potency (Tov-21-G) | Potency (Tov112D)

O=C(OC[C@H]1O[C@H](O[C@H]2CO[C@H](CO)[C@@H](O)[C@@H]2O)[C@H](O)[C@@H](O)[C@H]1O)c1ccccc1
inactive: Potency (C33A) | Potency (CAOV3) | outcome (CASKI) | Potency (Es-2) | Potency (HeLa) | Potency (Hek293T) | Potency (JEG-3) | Potency (OV90) | Potency (PA-1) | Potency (Tov-21-G) | Potency (Tov112D)

C[C@@H]1O[C@@H](O[C@@H]2\C=C/C=C\C=C/C=C\C[C@H](C)OC(=O)/C=C\[C@H]3O[C@@H]3C[C@H](O)C[C@]3(O)C[C@@H](O)[C@@H](C(=O)O)[C@H](C2)O3)[C@H](O)[C@H](N)[C@@H]1O
inactive: Potency (C33A) | Potency (CAOV3) | outcome (CASKI) | Potency (Es-2) | Potency (HeLa) | Potency (Hek293T) | Potency (JEG-3) | Potency (OV90) | Potency (PA-1) | Potency (Tov-21-G) | Potency (Tov112D)

C=C1C2(C)CC3C4(C)OC(C5OC56C4=CC(=O)OC6(C)C)C3(C)C13C(=O)OC(C)C3(O)C2=O (stereo unspecified)
inactive: Potency (C33A) | Potency (CAOV3) | outcome (CASKI) | Potency (Es-2) | Potency (HeLa) | Potency (Hek293T) | Potency (JEG-3) | Potency (OV90) | Potency (SKOV3) | Potency (Tov-21-G) | Potency (Tov112D)

O=C(O)c1cccc(CN2C(=O)/C(=C(\c3ccccc3)c3ccc(Cl)cc3)c3ccccc32)c1
inactive: Potency (C33A) | Potency (CAOV3) | outcome (CASKI) | Potency (Es-2) | Potency (HeLa) | Potency (Hek293T) | Potency (JEG-3) | Potency (OV90) | Potency (PA-1) | Potency (Tov-21-G) | Potency (Tov112D)

NC(=O)c1ccc(F)c2c1C[C@@H](N(C1CCC1)C1CCC1)CO2
inactive: Potency (C33A) | Potency (CAOV3) | outcome (CASKI) | Potency (Es-2) | Potency (HeLa) | Potency (Hek293T) | Potency (JEG-3) | Potency (OV90) | Potency (PA-1) | Potency (Tov-21-G) | Potency (Tov112D)

COc1ccc(C(=O)CC(=O)O)c2c1C=CC(C)(C)O2
inactive: Potency (C33A) | Potency (CAOV3) | outcome (CASKI) | Potency (Es-2) | Potency (HeLa) | Potency (Hek293T) | Potency (JEG-3) | Potency (OV90) | Potency (PA-1) | Potency (Tov-21-G) | Potency (Tov112D)

COc1c(C)c(OCC=C(C)C)cc2c1CNC2=O
inactive: Potency (C33A) | Potency (CAOV3) | outcome (CASKI) | Potency (Es-2) | Potency (HeLa) | Potency (Hek293T) | Potency (JEG-3) | Potency (OV90) | Potency (SKOV3) | Potency (Tov-21-G) | Potency (Tov112D)
